Test results: the OligoGym collection

target: ZFP62; test: pooled miR-30 sensor sort-seq; sequence = guide strand; details: shRNA
Also: reference of the scale not given here.

Question: ATACATAAGGTCTCTCTCCGGT was tested. Which sensor-assay potency score (higher = more potent) did it give?
Answer: 0.0569

Question: TTTCTCTCTAGTGTGGACCCTT was tested. Which sensor-assay potency score (higher = more potent) did it give?
Answer: -0.0465

Question: With TTATATTTGAAGGATTTCCCAC as the sequence, how does the sensor-assay potency score (higher = more potent) read?
Answer: -0.915

Question: With TTTTCTGCTGTAGACTAGGGTA as the sequence, how does the sensor-assay potency score (higher = more potent) read?
Answer: -0.796

Question: TTCTGCTTGAGAAAAAAGCTTT was tested. Which sensor-assay potency score (higher = more potent) did it give?
Answer: -0.449

Question: How did the sensor-assay potency score (higher = more potent) turn out when TTTGCCACAGACATCACACTTG was run?
Answer: 0.373

Question: With TTTTATGTTGAACAAGGCGGGA as the sequence, how does the sensor-assay potency score (higher = more potent) read?
Answer: -0.995

Question: For TTGAGTGTGAGATGTAGGCTTT, which sensor-assay potency score (higher = more potent) is on record?
Answer: -0.179

Question: How did the sensor-assay potency score (higher = more potent) turn out when TAGAGCGTGAGATATAGGCTTT was run?
Answer: -0.26

target: ZFR2; test: as above; details: shRNA

Question: For TCCGTAGCTGTAACTGTCCTGG, which sensor-assay potency score (higher = more potent) is on record?
Answer: -0.711

Question: For TTCGTCGCTGAACACCTCCTCC, which sensor-assay potency score (higher = more potent) is on record?
Answer: -0.823

Question: How did the sensor-assay potency score (higher = more potent) turn out when TTGGGTCTCGGCAGCTTGCTGG was run?
Answer: -0.733

Question: How did the sensor-assay potency score (higher = more potent) turn out when TTTCTTCCGGTACTGCAGCCGG was run?
Answer: -0.948

Question: Which sensor-assay potency score (higher = more potent) does the source give for TAGCTTGGTGCCGTGTAGGCGG here?
Answer: -0.795

Question: TCTGTCTGGTCTCTCTCGCAGG was tested. Which sensor-assay potency score (higher = more potent) did it give?
Answer: -0.775

Question: With TTAAGGTCGTTGAAACTGCACT as the sequence, how does the sensor-assay potency score (higher = more potent) read?
Answer: -0.864

Question: How did the sensor-assay potency score (higher = more potent) turn out when TATGGTGACCTGCATCCTGGGC was run?
Answer: -0.904

Question: TAGTGAAGCTGGAGCTGCCTGG was tested. Which sensor-assay potency score (higher = more potent) did it give?
Answer: -0.835

Question: With TGCAGCTTGAAGACCTTCTGGT as the sequence, how does the sensor-assay potency score (higher = more potent) read?
Answer: 0.0557

Question: For TGTCGCAGTAGTGAAGCTGGAG, which sensor-assay potency score (higher = more potent) is on record?
Answer: -0.148

Question: Which sensor-assay potency score (higher = more potent) does the source give for TCATCCTCGGTCACCATCTGGA here?
Answer: -0.791

target: ZFR; test: as above; details: shRNA

Question: How did the sensor-assay potency score (higher = more potent) turn out when TTACATATGAGTATGAATCCTG was run?
Answer: 0.475

Question: For TATAACAGCAAGCTGTTTGGGT, which sensor-assay potency score (higher = more potent) is on record?
Answer: 0.358

Question: For TAGAACTTTGTGTATCTGGCGG, which sensor-assay potency score (higher = more potent) is on record?
Answer: -0.255

Question: How did the sensor-assay potency score (higher = more potent) turn out when TTGTGTAGGAGACATAAGCAGG was run?
Answer: -0.979

Question: How did the sensor-assay potency score (higher = more potent) turn out when TTTTTCATTACATCACTGCTAG was run?
Answer: 0.0706

Question: With TTATATTGAAGTCTGTGTCTTC as the sequence, how does the sensor-assay potency score (higher = more potent) read?
Answer: 0.707

Question: Which sensor-assay potency score (higher = more potent) does the source give for TATAACCATAGTCAGTTGCTGT here?
Answer: -0.854

Question: How did the sensor-assay potency score (higher = more potent) turn out when TTTCTCTACTAGTAACTCCATA was run?
Answer: -1.22

Question: Which sensor-assay potency score (higher = more potent) does the source give for TAGTTTTGTGTAGTAGCTGGGG here?
Answer: 0.0406

Question: TTGTGTGTAACTTAACCACTTT was tested. Which sensor-assay potency score (higher = more potent) did it give?
Answer: -0.519

Question: With TTGACATTTCTATCTCCTCGGA as the sequence, how does the sensor-assay potency score (higher = more potent) read?
Answer: -0.27

Question: How did the sensor-assay potency score (higher = more potent) turn out when TCTTCTTCTCGTCTTCGCCAGT was run?
Answer: -1.15

target: ZHX1; test: as above; details: shRNA

Question: Which sensor-assay potency score (higher = more potent) does the source give for TTGTATTAGATTCAGAAGCTGA here?
Answer: -0.592

Question: How did the sensor-assay potency score (higher = more potent) turn out when TTATGATGAACTGCAATCCGTT was run?
Answer: -0.993

Question: With TTCTTCTTCTCTGTAAACCAAG as the sequence, how does the sensor-assay potency score (higher = more potent) read?
Answer: -1.18

Question: Which sensor-assay potency score (higher = more potent) does the source give for TTTCTCTTTAAACTTTTGGGGA here?
Answer: -0.716

Question: How did the sensor-assay potency score (higher = more potent) turn out when TTTTTTTACATATCTTGCCTGT was run?
Answer: -0.102

Question: For TAGACATACAGTATTAAACTGG, which sensor-assay potency score (higher = more potent) is on record?
Answer: -0.456

Question: For TTTACTGATAGATATTCCCGAA, which sensor-assay potency score (higher = more potent) is on record?
Answer: -0.468
